Sampled rows, rich in hits. Any-hit rate of the full collection: about 2%.
APOBEC3A inh = APOBEC3A ssDNA deaminase inhibitors, primary screen, selectivity assay for APOBEC3G inhibitor project, biochemical, FAM/TAMRA oligo cleavage fluorescence; DNA dC->dU-editing enzyme APOBEC-3A (Homo sapiens), P31941; recombinant A3A, FAM/TAMRA ssDNA deamination fluorescence; inhibition, % at 20 µM; 0.41% of 330,000 active;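 active means at least 40% inhibition at 20 µM here, with at most 30% in a related deaminase screen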;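 further: plate controls were A3A with DMSO for no effect and wells lacking A3A enzyme for full effect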
Neddyl block = inhibitors of cullin neddylation, primary screen, biochemical, TR-FRET, uHTS, NAE and Ubc12; NEDD8-conjugating enzyme Ubc12 (Homo sapiens) + NEDD8-activating enzyme E1 regulatory …; inhibition, % at 25 µM; 0.58% of 360,000 active; AID 651699, 2012; in the data active means inhibition above about 36%
NPR1 activator = GC-A stimulated cGMP production enhancers – HEK293 GC-A cells, cGMP TR-FRET, EC30 ANP, primary screen | activation, % at 10 µM | AID 1671463, 2021 | Atrial natriuretic peptide receptor 1 (Homo sapiens), P16066 | 0.14% of 370,000 active | 0% at EC30 ANP, 100% saturating ANP; in the data active means activation above about 40%
Target sequence (P16066 whole entry, looked up): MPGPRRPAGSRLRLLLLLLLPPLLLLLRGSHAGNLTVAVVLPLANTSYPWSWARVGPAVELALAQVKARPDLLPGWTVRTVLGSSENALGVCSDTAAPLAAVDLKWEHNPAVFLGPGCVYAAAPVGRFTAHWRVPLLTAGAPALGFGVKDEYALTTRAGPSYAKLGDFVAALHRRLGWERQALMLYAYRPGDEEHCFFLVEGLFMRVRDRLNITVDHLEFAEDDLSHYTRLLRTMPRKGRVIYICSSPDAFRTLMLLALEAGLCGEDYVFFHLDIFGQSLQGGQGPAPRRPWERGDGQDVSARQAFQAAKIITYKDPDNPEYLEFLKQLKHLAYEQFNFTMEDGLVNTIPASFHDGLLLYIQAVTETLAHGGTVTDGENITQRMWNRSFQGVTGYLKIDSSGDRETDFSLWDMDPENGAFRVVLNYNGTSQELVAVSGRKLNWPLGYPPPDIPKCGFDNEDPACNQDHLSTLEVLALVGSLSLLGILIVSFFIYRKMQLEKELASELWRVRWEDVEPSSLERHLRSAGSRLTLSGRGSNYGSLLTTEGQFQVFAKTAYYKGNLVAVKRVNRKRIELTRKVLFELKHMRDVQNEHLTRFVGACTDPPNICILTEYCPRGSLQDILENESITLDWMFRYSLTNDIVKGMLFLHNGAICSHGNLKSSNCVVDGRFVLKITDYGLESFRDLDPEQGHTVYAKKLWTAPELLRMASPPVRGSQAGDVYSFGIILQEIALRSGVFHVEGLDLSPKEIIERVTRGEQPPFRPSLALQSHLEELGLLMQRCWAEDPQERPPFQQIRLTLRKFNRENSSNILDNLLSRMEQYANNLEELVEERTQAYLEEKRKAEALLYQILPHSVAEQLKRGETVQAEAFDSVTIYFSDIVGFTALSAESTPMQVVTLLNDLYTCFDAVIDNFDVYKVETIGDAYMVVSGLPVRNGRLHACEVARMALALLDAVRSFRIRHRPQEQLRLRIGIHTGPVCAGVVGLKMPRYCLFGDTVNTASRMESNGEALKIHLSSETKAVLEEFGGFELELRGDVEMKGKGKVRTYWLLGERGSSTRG
GC-B act = human GC-B receptor activators, primary screen, HEK293 GC-B cells, cGMP TR-FRET, EC30 CNP. 0% at EC30 CNP, 100% saturating CNP. AID 1920062, 2024. 0.11% of 370,000 active. Atrial natriuretic peptide receptor 2 (Homo sapiens), P20594. activation, % at 10 µM;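 active means activation at 10 µM reaching about 35% in either raw or pattern-adjusted values, limit read from the data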
APOBEC3G inh = APOBEC3G DNA deaminase inhibitors, primary screen, biochemical, fluorescence, single-stranded DNA substrate, uHTS; 0.28% of 330,000 active; recombinant A3G, ssDNA deamination FAM/TAMRA fluorescence; inhibition, % at 20 µM;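 active means inhibition of at least 40% at 20 µM, with no more than 30% in the related APOBEC3A deaminase screen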;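 further: plate controls were DMSO wells with A3G for no effect and wells lacking A3G enzyme for full effect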
PfGluPho inh = PfG6PD enzyme inhibitors, primary screen, biochemical, fluorescence intensity, uHTS. PfGluPho enzyme, NADPH resazurin-diaphorase fluorescence. 0.78% of 350,000 active. inhibition, % at 20 µM;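 active means inhibition reaching at least a set limit at 20 µM in the primary screen, cut at about 59% in these data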;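 further: 0% = DMSO wells with substrate and 100% = DMSO wells lacking glucose-6-phosphate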
Neddyl inh conf = blockade of NEDD8 conjugation to cullin – biochemical, TR-FRET, single concentration, confirmation | 13% of 1,800 active | AID 652217, 2013 | TR-FRET cullin neddylation biochemical assay | shares compounds with Neddyl block | calls only at 25 µM; in the data active means inhibition above about 40%;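 further: neddylation substrate is the cullin 1 ring ligase complex with SKP2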
* = called active by the depositor; i = inactive; . = no result shown; + = active, no number.

SMILES	APOBEC3A inh	Neddyl block	NPR1 activator	GC-B act	APOBEC3G inh	PfGluPho inh	Neddyl inh conf
CNc1cncc(C(=O)O)c1	0.5	40.2*	-1.1	1.9	-1.6	2.4	.
CCCC(=O)Nc1cc(-c2nn(C)c(=O)c3ccccc23)ccc1N1CCCCC1	1.3	37.3	-1.8	0.0	-4.4	6.8	.
O=[N+]([O-])c1ccc(COc2ccc(CN3CCOCC3)cc2)cc1	.	-12.4	3.8	3.6	.	-4.1	.
COCCCn1cnc2c(c1=O)c1nc3ccccc3nc1n2CCc1ccccc1	3.7	53.6*	16.4	3.8	0.0	6.2	i
O=C(NC1=NCCS1)C1Cc2ccccc2CN1C(=O)c1ccccc1 (stereo unspecified)	-1.2	1.4	-4.2	0.8	-2.7	28.1	.
COCCN(C(=O)COC(=O)c1cc2ccccc2cc1OC)c1c(N)n(Cc2ccccc2)c(=O)[nH]c1=O	0.2	52.0*	1.0	0.1	-7.0	-3.2	+
c1ccc(Nc2ncnc3sc4c(c23)CCC4)cc1	-0.6	-12.7	-2.6	-4.0	-4.7	4.6	.
Nc1ccc(O)cc1C(=O)OCC(=O)c1ccc(C2CCCCC2)cc1	.	39.6*	0.7	-10.0	.	45.6	.
CC(C)(C)OC(=O)N1CCC[C@@H]1C(=O)N1CCC[C@@H]1C(=O)NCc1ccccc1	.	.	2.3	3.4	.	.	.
Cc1cccc(NC(=S)N/N=C/c2cccn2Cc2ccc(F)cc2)c1	-4.7	51.1*	-8.0	-0.6	-4.4	5.5	.
CCCc1c(C)c(C#N)c2nc3ccccc3n2c1NCCCN1CCOCC1	1.2	46.0*	-28.2	-23.1	-2.0	-12.1	i
O=C(/C=C(\Nc1ccc(Br)c(F)c1)c1ccccc1)c1ccccc1	.	.	3.0	3.1	.	.	.
COC(=O)[C@]12C[C@H](CC(=O)N3CCN(C(=O)c4ccco4)CC3)C(=O)N(Cc3ccco3)C1=C[C@H](C(C)(C)C)O[C@@H]2C	.	.	-11.5	-10.9	.	.	.
C=CCN1C(=O)[C@@H](CC(=O)NCC2CCCCC2)[C@]2(C(=O)OCC)CCCCC/C=C/12	.	.	0.6	3.6	.	.	.
O=C(N/N=C/c1cnc(N2CCCCC2)s1)c1ccc(Cl)cc1	-0.2	46.5*	2.8	-8.6	-3.1	4.3	+
O=c1[nH]c2cc3c(cc2cc1CN(Cc1cccs1)Cc1nnnn1Cc1ccco1)OCCO3	28.4	45.0*	0.8	0.8	29.1	31.8	i
Cc1cc(N2CCOCC2)n2cc(-c3ccc(F)cc3)nc2n1	2.4	46.0*	1.0	1.0	2.3	-5.8	i
COC(=O)[C@]12C[C@H](CC(=O)N3CCCC3)C(=O)N(Cc3ccccc3)C1=C[C@H](C1CCCC1)O[C@@H]2C	.	.	-5.4	1.5	.	.	.
Nc1nnc(COc2ccc(Br)cc2Br)s1	2.0	3.4	58.5*	0.2	2.9	-1.1	.
COc1ccc(/C=N/NC(=O)c2cccs2)c2ccccc12	-3.8	46.0*	-3.1	2.9	-9.1	11.4	i
Nc1nccc(/C=C/c2ccc(Cl)cc2)n1	1.2	37.2*	9.8	-4.9	-9.5	3.5	i
CCN(CC)S(=O)(=O)c1ccc(Cl)c(NC(=O)COC(=O)/C=C/c2ccc(O)c(OC)c2)c1	3.5	39.7*	-0.3	-3.2	-1.1	28.3	i
Cc1cc(NS(=O)(=O)c2ccc(NC(=O)c3cc4c(=O)n5ccccc5nc4s3)cc2)nc(C)n1	.	65.6*	3.6	-0.4	.	1.6	+
Oc1ccccc1CNc1cccc2cccnc12	4.9	3.9	-1.3	-2.3	-2.2	19.7	.
CCCC1CCC2(CC1)CCC2OC(=S)Nc1cccc(Cl)c1 (stereo unspecified)	.	.	0.6	5.6	.	.	.

Screening data as filed in PubChem.
